B2AR arrestin: recruits beta-arrestin to the human beta2-adrenergic receptor | beta-arrestin recruitment to beta2AR, cell-based reporter | Potency, µM (doses to about 46.1 µM), for the others: at the top dose activation, actives largely listed as activators | P07550 | 330,000 compounds, 0.02% hits | AID 492947;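 also: 0% = DMSO controls and full agonism = EC100 isoproterenol or metaproterenol; nearly all actives have a fitted effect of over 65% in size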
NPSR antagonist: antagonists of human neuropeptide S receptor cAMP signaling | CHO-NPSR cells, cAMP TR-FRET, antagonist mode | Potency, µM (highest dose often 38.3 µM), without a hit: at the highest dose activity change, negative = inhibition, hits mostly inhibitors | 220,000 compounds, 1% hits; also: nearly all actives have a fitted effect of over 50% in size
VP16 counter: Gal4-VP16 reporter inhibition counter-screen. Drosophila S2 Gal4-VP16 UAS-luciferase, luminescence, 20 h. Potency, µM (series often up to 53.6 µM), for inactives: top-dose activity, negative = inhibition, usual class: inhibitors. 310,000 compounds, 3.5% hits;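 also: Gal4-VP16 expression switched on by copper sulfate through the metallothionein promoter; nearly all actives have a fitted effect of over 50% in size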
RORg inh: blocks mouse ROR gamma transcriptional activity. P51450. Potency, µM (series often up to 53.6 µM), for the others: at the highest dose activity change, negative = inhibition, usual class: inhibitors. 310,000 compounds, 5.4% hits. Drosophila S2 Gal4-RORgamma UAS-luciferase reporter, 20 h. AID 2551; also: nearly all actives have a fitted effect of over 60% in size
Target sequence (P51450 whole entry, looked up, the tested form may be a part): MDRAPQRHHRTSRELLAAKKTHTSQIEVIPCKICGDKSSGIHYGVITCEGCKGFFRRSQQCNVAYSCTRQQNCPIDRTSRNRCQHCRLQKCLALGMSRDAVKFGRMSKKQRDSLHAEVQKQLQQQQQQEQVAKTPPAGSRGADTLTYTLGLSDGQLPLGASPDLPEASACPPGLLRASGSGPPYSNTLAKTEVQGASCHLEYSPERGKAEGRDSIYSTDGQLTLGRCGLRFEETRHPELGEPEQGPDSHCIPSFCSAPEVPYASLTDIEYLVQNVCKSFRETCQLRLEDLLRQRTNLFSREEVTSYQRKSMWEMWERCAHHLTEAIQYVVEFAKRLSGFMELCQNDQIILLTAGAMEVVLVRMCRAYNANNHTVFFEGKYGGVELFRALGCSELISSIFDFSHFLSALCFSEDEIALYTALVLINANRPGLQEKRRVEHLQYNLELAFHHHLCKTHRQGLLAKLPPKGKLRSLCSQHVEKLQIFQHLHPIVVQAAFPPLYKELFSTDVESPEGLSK
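Luciferase reporter read in Schneider cells carrying Gal4-RORγ (mouse) and UAS-Photinus luciferase; cells given compound 1 h before 700 uM copper sulfate induction, then incubated 20 h at ambient temperature.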
An asterisk follows results filed as active; ? = inconclusive; . = no result shown; [ ] = dose if it differs, or a comment. An excerpt weighted towards active compounds, which were near 5.7% of everything screened. Calls follow the shape of the dose curve; as a rule, active = well fitted curve in the direction sought with a large enough effect; inconclusive = small, poorly fitted or top-dose-only effect, or another doubt; inactive = no such curve, though single readings can be large; an effect the other way counts as inactive or inconclusive. Unless noted, % is scaled to controls: 0 for no effect and ±100 for the full control effect; potency is read from the fitted curve at half-maximal effect.

SMILES	B2AR arrestin	NPSR antagonist	VP16 counter	RORg inh
NC(=S)NC1CC2CC1C1C=CCC21 (centres undefined)	-1%	-25%	-2%	28µM*
Cc1cccc(C(=O)NCC(=O)OC(C)C(=O)Nc2ccc(Cl)cn2)c1 (centres undefined)	0%	.	.	.
Cc1cc(C(=O)COC(=O)c2ccc(O)cc2)c(C)n1CC1CCCO1 (centres undefined)	0%	-8%	-21%	7.1µM*
O=C1CSC(=S)N1c1cccc(O)c1	-1%	.	-6%	13µM*
CCOc1ccc2c(c1)nc(SCC(=O)c1cccs1)n2C	0%	?	5%	?
COc1ccc(O)c(/C=N/NC(=O)c2cccc(N3CCCC3=O)c2)c1	-1%	.	3.5µM*	3.5µM*
CCOC(=O)C1CCN(S(=O)(=O)c2cccc(-c3cn4cccnc4n3)c2)CC1	-1%	-8%[46.1 µM]	?	43%
CCOC(=O)C1=C(C)Nc2nc(=S)[nH]n2C1c1ccc(Cl)cc1 (centres undefined)	-1%	-19%[46.1 µM]	-13%	10µM*
O=C(CCn1[nH]c(=O)c2ccccc2c1=O)OC1CCCCC1	0%	-15%[46.1 µM]	22µM*	?
O=C(N/N=C/c1cccs1)c1ccc(NC(=O)c2ccccc2Cl)cc1	0%	?	?	10µM*
N/C(=N\OCc1ccc([N+](=O)[O-])cc1)c1ccccn1	0%	5%	2.5µM*	1.6µM*
COc1ccccc1NCCC(=O)OCC(=O)Nc1ccc(Cl)cn1	-1%	-13%[46.1 µM]	4%	-19%
CC(=O)N1c2ccc(S(=O)(=O)NCC3CCC(C(=O)Nc4cc(C)ccn4)CC3)cc2CC1C (centres undefined)	-1%	.	7.1µM*	?
C=CCNCC(=O)Nc1sc2c(c1C(=O)Nc1ccc(OC)cc1OC)CCC2	0%	-45%	1.3µM*	0.45µM*
CC(=O)CSc1nc(-c2ccccc2)c(-c2ccccc2)o1	0%	.	-9%	7%
COCCNC(=S)N/N=C(\C)c1ccccc1F	?	-59%	20µM*	3.5µM*
CCOCCn1c(CC)nc2ccccc21	0%	-11%	2%	-42%
CCCCNC(=S)Nc1ccc(Oc2ccccc2)cc1	-1%	?	5.6µM*	1.4µM*
COc1ccccc1NC(=O)C1=C(C)Nc2nnnn2C1c1ccccc1OC (centres undefined)	0%	-11%[46.1 µM]	0%	0%
CC(NCc1cc(Br)ccc1OCC(N)=O)C12CC3CC(CC(C3)C1)C2 (centres undefined)	0%	.	-6%	-19%
NS(=O)(=O)c1cccc(NC(=O)c2cncc(Br)c2)c1	0%	2%	-3%	?
COc1ccc(C(=O)NC2CC2)cc1OC1CCN(Cc2cc(C)c(C)cc2C)CC1	0%	.	0%	-30%
Cc1ccc(C)c(OCCCCn2ccnc2)c1	0%	19%[46.1 µM]	-13%	?
COc1ccc(NC(=O)Cc2ccc(Cl)c(Cl)c2)cn1	0%	-5%	-7%	32%
COc1ccccc1N1CCN(Cc2cc(Br)c(O)c3ncccc23)CC1	0%	-23%[46.1 µM]	1.4µM*	1.1µM*
SMILES	B2AR arrestin	NPSR antagonist	VP16 counter	RORg inh
Cc1cc(C(=O)N/N=C/c2c(C)n(C)c3ccccc23)n[nH]1	-2%	-16%	0%	6%
CC1C=CCCOC1c1ccccc1 (centres undefined)	.	.	8%[10 µM]	8%[10 µM]
COC(=O)C1=C(C)OC(N)=C(C#N)C1c1ccccc1 (centres undefined)	-2%	9%[46.1 µM]	-1%	-8%
CCCn1c(C)nc2c(NCCCN3CCCCC3C)nc(C)nc21 (centres undefined)	.	.	-2%	2%
Cc1cc2c(Nc3cccc(O)c3)ncnc2s1	?	.	-4%	-2%
CC(C)Cc1nc(N2CCN(C(=O)C(C)C)CC2)c(C#N)c2c1CCC2	-2%	?	-5%	1.4µM*
Cc1ccc(S(=O)(=O)NCC(=O)NCCc2c[nH]c3ccccc23)cc1C	0%	.	-11%	-4%
Cc1ccccc1-c1nc2c3ccccc3nc(=S)n2[nH]1	10µM*	.	1µM*	0.28µM*
CC(C)CCN1CCc2nc(-c3ccccc3)c3c(c2C1)COC(C)C3 (centres undefined)	.	.	2%[10 µM]	6%[10 µM]
O=C(Cn1c2ccccc2c(=O)c2ccccc21)Nc1cccc(F)c1	-1%	-20%	-2%	4%
Cc1cc(Cl)c(C)c(S(=O)(=O)N2CCN(CC(=O)N3CCOCC3)CC2)c1Cl	0%	.	.	.
C[C@@H](c1ccccc1)N1C(=O)[C@H]2[C@H]3[C@H](O)[C@H](O)C/C(=N/NC(=O)OCc4ccccc4)[C@@H]3CC[C@@H]2C1=O	.	.	-2%[10 µM]	-3%[10 µM]
COc1ccc(/C=N/Nc2nnc(C)n2N)cc1OC(C)=O	-1%	.	?	?
CSc1nccc(N2CCN(c3ccc(F)cc3)CC2)n1	-1%	-11%	13µM*	?
O=C1C(Cl)=C(N2CCN(c3ccccc3[N+](=O)[O-])CC2)C(=O)c2ccccc21	-2%	10µM*	?	-93%
N#Cc1cccc(CS(=O)(=O)c2nnnn2C2CCCCC2)c1	.	.	6%	-42%
O=C1c2ccccc2C(=O)N1Cc1ccc2c(c1)OCO2	0%	-14%[46.1 µM]	8%	3%
O=C(CCC(=O)Nc1ccccc1Cl)NNC(=S)Nc1ccccc1C(F)(F)F	0%	.	?	7.9µM*
COc1ccc(/C=N/Nc2ncnc(Cl)c2N)cc1OC	3%	-25%	?	?
CC(=O)N1CCN(c2nc(CC(C)C)c3c(c2C#N)CCC3)CC1	-1%	-8%[46.1 µM]	1%	12%
Cc1nnc(SCC(=O)Nc2ncc(Cl)cc2Cl)n1Cc1ccccc1	0%	-19%[46.1 µM]	?	4µM*
O=C(COc1ccc2ccccc2c1)NNC(=O)c1ccc([N+](=O)[O-])cc1	0%	-11%	2%	3%
O=[N+]([O-])c1ccc(N2CCN(C(=S)Nc3ccccc3)CC2)cc1	0%	15%	-3%	-4%
COc1ccccc1C(=O)NNC(=O)c1cccc(F)c1	0%	28%	10µM*	10µM*
CCc1ccc(-c2cc(C(=O)N/N=C/c3c[nH]c4ccccc34)[nH]n2)cc1	0%	-54%	13µM*	11µM*
SMILES	B2AR arrestin	NPSR antagonist	VP16 counter	RORg inh
Cc1cc(N2CCN(C)CC2)nc2ccc(NC(=O)CCC(=O)NCCc3ccc(Cl)cc3)cc12	-1%	.	-11%	-17%
Oc1ccc(Br)cc1/C=N/n1c(COc2ccccc2)n[nH]c1=S	0%	.	?	10µM*
CCc1ccc(NC(=S)N2CCN(c3cccc(C(F)(F)F)c3)CC2)cc1	0%	-7%[46.1 µM]	35µM*	13µM*
CCOC(=O)Cn1c(=O)oc2cc(S(=O)(=O)NCCCc3ccccc3)ccc21	0%	13%[46.1 µM]	13µM*	?
COc1ccc(NC(=O)CC2C(=O)N(c3ccc(OC)cc3)C(=S)N2NC(=O)c2cccc(F)c2)cc1 (centres undefined)	?	-14%	?	13µM*
O=C(/C=C/c1cccc(O)c1)c1ccc(N2CCOCC2)cc1	0%	-8%	?	3.5µM*
COc1ccc(Oc2nc(-c3ccccn3)nc3ccccc23)cc1	0%	?	2.5µM*	0.4µM*

Screening results from PubChem.
